# High-throughput results as filed in PubChem.
# An excerpt weighted towards active compounds, which were near 11% of everything screened.
# NIH3T3 tox: kills NIH 3T3 cells; NIH 3T3 viability, CellTiter-Glo ATP luminescence, 48-72 h; Potency, µM (titrated, usually from 96.7 µM), without a hit: top-dose activity change, negative = cytotoxicity, actives largely listed as inhibitors; 94,000 compounds, 4.3% hits; note: nearly all actives have a fitted effect of over 55% in size
#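 Luminescent ATP readout (CellTiter-Glo, 10 min RT) after 48 or 72 hr compound exposure of NIH 3T3 cells seeded at 400 cells/well in 1536-well format; quantitative HTS.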
# HEK cytotox: cytotoxic compounds in HEK 293 cells | HEK 293 viability, ATP luminescence (CellTiter-Glo), 48-72 h | Potency, µM (series often up to 115 µM), for inactives: at the top dose activity change, negative = cytotoxicity, usual class: inhibitors | 94,000 compounds, 6.6% hits | AID 1345083; note: nearly all actives have a fitted effect of over 60% in size
#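 CellTiter-Glo luminescence (cellular ATP) was read after 48 or 72 hr of compound exposure at 37 degree Celsius. Cells were HEK 293 plated at 250 cells/well.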
# FLuc inh: inhibitors of firefly (Photinus pyralis) luciferase; P08659; purified P. pyralis luciferase, luminescence, biochemical; Potency, µM (top dose mostly 115 µM), actives largely listed as inhibitors; 76,000 compounds, 2.5% hits; note: nearly all actives have a fitted effect of over 65% in size
#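 Purified P. pyralis luciferase (10nM final) in 50mM Tris acetate pH 7.5, 10mM Mg acetate, 0.01% Tween-20, 0.05% BSA with 10uM D-luciferin and 10uM ATP. Compounds titrated qHTS. Luminescence imaged on CCD.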
# hNpr1 antagonist: blocks ANP-stimulated signaling of human Npr1 receptor | P16066 | HEK293 hNpr1 GloSensor cGMP, ANP-stimulated luminescence | Potency, µM (highest dose often 46.3 µM), for the others: top-dose activity change, negative = inhibition, hits mostly inhibitors | 76,000 compounds, 1.6% hits; calls by dose curve; note: nearly all actives have a fitted effect of over 60% in size
# Target sequence (P16066 whole entry, looked up): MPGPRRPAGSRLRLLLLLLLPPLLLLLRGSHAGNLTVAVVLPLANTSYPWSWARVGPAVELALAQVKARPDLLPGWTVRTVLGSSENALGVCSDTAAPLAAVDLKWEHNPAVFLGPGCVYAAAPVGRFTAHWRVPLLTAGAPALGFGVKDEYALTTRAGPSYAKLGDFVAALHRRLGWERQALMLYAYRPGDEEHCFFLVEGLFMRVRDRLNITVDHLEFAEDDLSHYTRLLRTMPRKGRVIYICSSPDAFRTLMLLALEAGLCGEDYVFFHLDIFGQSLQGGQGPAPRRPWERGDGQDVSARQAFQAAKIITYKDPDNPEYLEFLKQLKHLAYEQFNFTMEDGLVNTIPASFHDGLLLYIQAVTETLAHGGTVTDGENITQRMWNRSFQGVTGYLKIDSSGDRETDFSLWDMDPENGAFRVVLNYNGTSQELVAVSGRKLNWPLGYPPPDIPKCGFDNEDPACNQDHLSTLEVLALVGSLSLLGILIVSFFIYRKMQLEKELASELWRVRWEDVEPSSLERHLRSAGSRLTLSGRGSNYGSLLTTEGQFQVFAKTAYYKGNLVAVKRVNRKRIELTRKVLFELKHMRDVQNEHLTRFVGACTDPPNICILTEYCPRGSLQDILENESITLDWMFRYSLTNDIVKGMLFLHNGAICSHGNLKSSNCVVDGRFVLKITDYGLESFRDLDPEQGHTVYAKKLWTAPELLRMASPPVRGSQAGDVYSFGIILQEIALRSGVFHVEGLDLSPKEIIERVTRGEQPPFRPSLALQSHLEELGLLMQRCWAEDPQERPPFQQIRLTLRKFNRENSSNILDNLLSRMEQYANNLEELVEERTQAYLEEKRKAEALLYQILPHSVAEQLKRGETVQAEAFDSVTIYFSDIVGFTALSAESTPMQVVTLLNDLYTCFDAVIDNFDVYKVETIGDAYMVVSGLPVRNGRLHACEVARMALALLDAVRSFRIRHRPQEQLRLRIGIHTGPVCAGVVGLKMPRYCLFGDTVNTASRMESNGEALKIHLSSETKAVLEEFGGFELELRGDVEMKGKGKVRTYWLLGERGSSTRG
#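 Compound pre-incubated 30 min at room temperature on GloSensor-loaded HEK293 cells stably carrying hNpr1 and the pGS-40F cGMP biosensor. Stimulation uses hNppA at 0.1 nM final; luminescence is taken at baseline and 20 min post-agonist.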
# Numbers without * were called inactive; i = inactive; u = inconclusive; x = no result given; [ ] = remark or other dose. Unless noted, calls come from the whole dose curve; as a rule, active = well fitted curve in the direction sought with a large enough effect; inconclusive = small, poorly fitted or top-dose-only effect, or another doubt; inactive = no such curve, though single readings can be large; an effect the other way counts as inactive or inconclusive. % is set by controls: 0 for no effect and ±100 for the full control effect; potency is the fitted concentration of half-maximal effect.
SMILES,NIH3T3 tox,HEK cytotox,FLuc inh,hNpr1 antagonist
Cc1cccc(NC(=O)Cn2c(N3CCN(c4ccccc4)CC3)nc(C)cc2=O)c1,u,u,i,6%
CN(Cc1cccc(C(F)(F)F)c1)C(=O)c1ccccc1F,-30%[138 µM],u,i,-6%[70.6 µM]
OC(c1nc(Nc2ccc(Cl)c(C(F)(F)F)c2)n[nH]1)C1CC1 (centres undefined),50µM*,56µM*,u,u
O=C(COc1ccccc1)N1CC(CO)C2(CCNCC2)C1 (centres undefined),-18%,-12%,x,x
Fc1ccccc1-c1cc2c(cn1)CN(Cc1ccncc1)CCN2,u,u,71µM*,u
O=C(NC1CCN(c2cc(-c3ccc(F)cc3)[nH]n2)C1)c1cccc(OC(F)(F)F)c1 (centres undefined),u,40µM*,i,-12%
Cc1nc(-c2cccc(Cl)c2)n(CC(=O)Nc2ccccc2)c(=O)c1CCO,u,45µM*,i,-11%
O=C(c1ccc2c(c1)OCO2)N1CCCN(CCn2nc3n(c2=O)CCCC3)CC1,-5%,i,x,x
COCCCNC(=O)c1ccc2nnc(C3CCCC3)n2c1,-22%[138 µM],-1%[172 µM],x,x
Oc1ccccc1CN1CCC[C@H]1c1nc(-c2ccc(N3CCOCC3)nc2)no1,u,u,u,4%[70.6 µM]
O=C(NCc1cccnc1)C1CCc2nnc(C3CCN([S+](=O)([O-])c4ccccc4Cl)CC3)n21 (centres undefined),-18%,-19%,x,x
COC(=O)[C@@H]1Cc2c([nH]c3ccccc23)[C@H]2C[C@@H](NCc3ccccc3)C[C@@H](c3ccccc3F)N21,25µM*,25µM*,i,-25%
O=c1n(-c2ccncc2)nc2n1CCN(Cc1ccc(OC(F)(F)F)cc1)C2,u,22µM*,i,u
CC(C)CNC(=O)c1ccc2c(c1)N(S(=O)(=O)c1ccccc1F)CC2,u,u,i,-16%
O=c1c2c(CO)c(-c3ccc(F)cc3)nn2ccn1Cc1ccccc1F,-16%,u,i,u
O=C(NC1CCN(c2ccc3nnc(-c4ccccc4)n3n2)C1)C1CCCC1 (centres undefined),-18%,i,x,x
COc1cccc(-c2cccc(CN3CCCC3C(=O)N3CCCC(C)C3)c2)c1 (centres undefined),u,50µM*,x,x
O=C1NCCCCCCN(Cc2ccncc2)[C@@H]2CN(S(=O)(=O)c3ccccc3)CC[C@@H]12,-30%,u,i,-2%
CCOC(=O)[C@@H]1CN(C(=O)c2cccc(C#N)c2)[C@H]2c3ccccc3O[C@@H]12,-32%,u,x,x
COC(=O)N1CCC(C(=O)N2CCC(N3CCOCC3=O)CC2)CC1,i,5%,x,x
CC(=O)N1CCn2cc(C(=O)Nc3ccc(Cl)cc3Cl)nc2C1,u,-28%,x,x
COCCOc1ccc2c(n1)CCN(C(=O)NCCC(C)C)C2,-20%,-15%,14µM*,4%
O=C(NC1CCN(Cc2cccc(-c3ccc(F)cc3F)c2)CC1)C1CCCC1,-19%,-17%,x,x
COc1ccc2nc(NC(=O)Cn3nc4c(cc3=O)CCCC4)sc2c1,-2%,-23%,u,-2%
CC1(C(=O)Nc2ccccc2)CN(Cc2ccccc2)Cc2ccc(N3CCOCC3)nc21 (centres undefined),u,u,i,-2%
SMILES,NIH3T3 tox,HEK cytotox,FLuc inh,hNpr1 antagonist
O=C(NCCc1c[nH]c2ccccc12)c1c(OCC2CC2)cc(=O)n2c1CCOCC2,-13%,u,i,-2%
COc1ccc(-c2cc(C[C@H]3CNCC[C@H]3CC(=O)NCCN3CCOCC3)no2)cc1,-11%,-6%,i,2%
Cc1ccc(NC(=O)c2ccc3c(c2)N(C)C2CCCCCN2C3=O)cc1 (centres undefined),u,u,u,3%
CCc1ccc(NC(=O)c2cc3n(n2)CC(c2ccc4c(c2)OCO4)OC3)cc1 (centres undefined),u,32µM*,u,11µM*
Cn1ccc2c(C(=O)NCC3CCC(=O)N3)nc(-c3ccccc3C#N)cc21 (centres undefined),25µM*,u,i,-1%[70.6 µM]
O=C(Cn1nc2c(cc1=O)CCCC2)N1CCN(Cc2ccccc2Cl)CC1,28µM*,u,i,7%
O=C(NCc1nnc2c(-c3nc(C4CC4)no3)cccn12)c1ccc(F)cc1,-25%,u,i,-1%
CCOc1cc(=O)n2c(c1C(=O)Nc1ccc3c(c1)OCO3)CCCC2,u,u,40µM*,-1%
COc1ccc(CN2CCNc3cnc(Nc4cccnc4)cc3C2)cc1O,u,u,i,2%[70.6 µM]
Cc1[nH]c2c(c1C(=O)N1CCCC(CCc3ccc(F)cc3)C1)C(=O)CCC2 (centres undefined),u,32µM*,i,u
CNC(=O)N1CCO[C@@H](COc2ccccn2)[C@@H]1c1ccccc1,-5%,5%,x,x
CC(C)(C)CC(=O)N[C@H]1C[C@H]2C(=O)Nc3ccc(-c4ccsc4)cc3C(=O)N2C1,i,i,i,-1%[70.6 µM]
CCNC(=O)C12CCCC=C1N(C1CCCC1)C(=O)CC2 (centres undefined),-13%,4%,40µM*,-6%
CCCCc1ccc(NC(=O)c2ccc3c(c2)N(S(C)(=O)=O)CC3)cc1,5%,-33%,i,-20%
CSc1ccc(-c2cccc(CN3CCC(NC(=O)Nc4ccccc4)CC3)c2)cc1,14µM*,u,x,x
Cc1ccc(-c2nc(C(=O)NCc3cc(F)cc(F)c3)no2)cc1,u,32µM*,i,5%
Cc1ccc(NC(=O)N2CCc3c(C(=O)N(C)C)cccc32)cc1,u,2%,16µM*,-1%
CCCNC(=O)CCC1CCCN(S(=O)(=O)c2ccc(C)cc2)C1 (centres undefined),-31%,u,x,x
CCNC(=O)O[C@H]1C(=O)N(C)C2(CCN([S+](=O)([O-])c3cccs3)CC2)[C@@H]1C(=O)OCC,u,-15%,x,x
Cc1ccc([S+](=O)([O-])NCCNC(=O)c2ccc(-c3cccc(C(F)(F)F)c3)cc2)cc1,-22%,-27%,x,x
CS(=O)(=O)c1ccc(-c2nc(C(=O)N3CCCC3)n3ccccc23)cc1,-4%,1%,x,x
COc1ccc(C(=O)N2CCC3(CC2)NC(=O)N(c2ccc(F)cc2)N3)cc1,u,u,i,-4%
Cc1cc(C(=O)NCC2Cn3cccc3CN2C)nn1C (centres undefined),0%,-7%,i,-2%
CC(C)(Oc1nn(Cc2cccc(Cl)c2)c2ccccc12)C(=O)NCCCn1ccnc1,32µM*,50µM*,i,u
CC(CCc1ccccc1)NC(=O)Cn1cccc1-c1nc(-c2ccc(F)cc2)no1 (centres undefined),-1%,11%,i,1%
Cc1oc(C(O)c2ccccc2)nc1C(=O)Nc1ccc2c(c1)NC(=O)CO2 (centres undefined),-17%[138 µM],u,u,2%[70.6 µM]
c1ccc(CO[C@H]2COCCN(c3nc4ccccc4s3)C2)cc1,u,112µM*,u,-4%[70.6 µM]
